# Screens: PubChem BioAssay, National Center for Advancing Translational Sciences (NCATS)
# The sample as a whole holds a higher share of hits than the screen did.
# HT1080 IDH1KD tx: qHTS for induction of synthetic lethality in tumor cells producing 2HG: qHTS for the HT-1080-IDH1KD cell line; HT-1080 IDH1 knockdown viability, ATP luminescence, 48 h; Potency, µM (series often up to 46.1 µM), for the others: top-dose activity, negative = toxicity, hits mostly cytotoxic; hit rate 2% among 360,000; AID 686971, 2013;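 further: potency means the concentration at half of the fitted maximal effect; 0% = DMSO wells and -100% = cell-free medium wells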
#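 After a 2 h attachment period, IDH1KD HT-1080 cells took pin-transferred compound for 48 h at 37 °C; ATP-based luminescence after 10 min room-temperature reagent incubation reported viability.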
# HT1080-NT tox: qHTS for induction of synthetic lethality in tumor cells producing 2HG: qHTS for the HT-1080-NT fibrosarcoma cell line; HT-1080-NT fibrosarcoma viability, CellTiter-Glo ATP luminescence, 48 h; Potency, µM (top dose mostly 46.1 µM), for inactives: at the top dose activity, negative = less viability, usual class: cytotoxic; hit rate 1.6% among 360,000;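 further: NT is the 2HG producing partner of a matched IDH1 knockdown line; potency means the concentration at half of the fitted maximal effect; 0% = DMSO-treated cells and -100% = media-only wells without cells; nearly all actives have a fitted effect of over 55% in size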
#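 Viability of the 2HG-overproducing fibrosarcoma line after 48 hours of compound exposure at 37 degrees C was determined by luminescence with CellTiter-Glo, and concentration-effect curves were then fitted and categorized.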
# DT40 TDP1 no CPT: qHTS for Inhibitors of human tyrosyl-DNA phosphodiesterase 1 (TDP1): qHTS in cells in absence of CPT; DT40 Tdp1-/- hTDP1 cells, no CPT, ATP luminescence, 48 h; Potency, µM (series often up to 46.2 µM), for inactives: top-dose activity change, negative = growth inhibition, actives largely listed as inhibitors; hit rate 15% among 420,000; further: potency means the concentration at half of the fitted maximal effect; nearly all actives have a fitted effect of over 55% in size
#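 Seeded 400 DT40-hTDP1 cells/well (vehicle DMSO, no 20 nM CPT); pinned compounds; ≥48 hr at 37 °C; CellTiter-Glo luminescence as viability measure.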
# 12-LOX inh: Primary qHTS assay for inhibitors of human arachidonate 12S-lipoxygenase (ALOX12): Round 2; Potency, µM (highest dose often 108 µM), for the others: at the top dose activity change, negative = inhibition, hits mostly inhibitors; purified 12hLO, xylenol orange hydroperoxide absorbance; AID 1671190, 2021; Polyunsaturated fatty acid lipoxygenase ALOX12 (Homo sapiens), P18054; hit rate 1.1% among 580,000; further: potency means the concentration at half of the fitted maximal effect
# Target sequence (P18054 whole entry, looked up): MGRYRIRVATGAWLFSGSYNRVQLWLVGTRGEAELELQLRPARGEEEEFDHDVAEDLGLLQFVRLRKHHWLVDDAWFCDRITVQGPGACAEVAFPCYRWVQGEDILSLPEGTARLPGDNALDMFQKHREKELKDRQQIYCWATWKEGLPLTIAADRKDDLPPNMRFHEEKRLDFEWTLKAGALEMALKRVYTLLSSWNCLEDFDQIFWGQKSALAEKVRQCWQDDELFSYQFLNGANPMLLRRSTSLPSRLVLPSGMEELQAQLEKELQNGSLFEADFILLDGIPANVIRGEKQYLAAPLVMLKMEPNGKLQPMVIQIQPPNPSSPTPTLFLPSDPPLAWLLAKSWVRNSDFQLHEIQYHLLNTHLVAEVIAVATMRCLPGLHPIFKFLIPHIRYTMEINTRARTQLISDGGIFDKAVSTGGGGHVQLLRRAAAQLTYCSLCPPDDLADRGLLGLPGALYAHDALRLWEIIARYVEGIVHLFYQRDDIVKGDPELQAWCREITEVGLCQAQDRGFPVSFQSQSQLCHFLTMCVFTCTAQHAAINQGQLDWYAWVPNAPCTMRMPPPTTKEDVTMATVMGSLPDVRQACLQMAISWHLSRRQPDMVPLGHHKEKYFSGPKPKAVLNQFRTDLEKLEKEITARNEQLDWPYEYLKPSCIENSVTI
#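 Purified human 12hLO at 150 nM in 25 mM Hepes, 0.01% Triton X-100, pH 7.0, preincubated 15 min at room temperature with compound. Reaction started with 40 uM arachidonic acid, 30 min at room temperature. Hydroperoxide measured by Fe-xylenol orange, 573/405 nm absorbance ratio.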
# TDP1 cell CPT: qHTS for Inhibitors of human tyrosyl-DNA phosphodiesterase 1 (TDP1): qHTS in cells in presence of CPT; chicken DT40 Tdp1-/-;hTDP1 cells + 20 nM CPT, ATP luminescence, 48 h; Potency, µM (highest dose often 46.2 µM), inactives show at the top dose activity change, negative = growth inhibition, most hits filed as inhibitors; hit rate 12% among 420,000; AID 686979, 2013; further: potency means the concentration at half of the fitted maximal effect; nearly all actives have a fitted effect of over 55% in size
#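 Chicken DT40 Tdp1-/- cells stably complemented with human TDP1 were seeded at 400 cells/well in medium containing 20 nM camptothecin, exposed to pin-transferred compounds, and grown at 37 °C for at least 48 hr. Viability was read as ATP luminescence.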
# IL-1B inflam inh: qHTS for Inhibitors of Inflammasome Signaling: IL-1-beta AlphaLISA Primary Screen. activity change, % at 57.5 µM. AID 743279, 2014. THP-1 LPS/ATP IL-1B secretion, AlphaLISA, 16 h; hits give low values. hit rate 4.7% among 360,000; in the data active means activity change below about -50%; inconclusive means mostly about -30% to -49%
#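 Secreted IL-1B measured by AlphaLISA bead assay after 16 h compound exposure of THP-1 cells; compounds (final up to 57.5 uM) added 1 h before LPS (250 ng/mL) and ATP (1.25 mM) stimulation; lower signal means less secretion.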
# * hit, by the source's call; u = inconclusive; x = not tested or not shown; ! = not active in a repeat; [ ] = another dose, or the depositor's remark. Unless noted, the call rests on the fitted dose curve; in most records, active means well fitted curve in the direction sought with a large enough effect; inconclusive means small, poorly fitted or top-dose-only effect, or another doubt; inactive means no such curve, though single readings can be large; an effect the other way counts as inactive or inconclusive. Unless noted, on the % scale 0 is the no-effect control and ±100 the full control effect.
SMILES,HT1080 IDH1KD tx,HT1080-NT tox,DT40 TDP1 no CPT,12-LOX inh,TDP1 cell CPT,IL-1B inflam inh
COc1ccc(C2CC(c3cccs3)=NN2C(=O)CSC2=NN3CCCC(=O)N=C3S2)cc1 (configuration not stated),0%,-2%,u,37%,u,-24
CCCn1nc(NC(=O)c2cccs2)c2cc3cc(C)ccc3nc21,-28%,-11%,16µM*,u,u,-21
O=C(NNc1ccc(O)cc1)c1ccc(Br)cc1,4.1µM*,u,12µM*,u,21µM*,31
Cc1ccc(COc2cccc3cc(-c4noc(-c5ccc(C)cc5)n4)c(=O)oc23)cc1,x,x,u,-14%,-19%,x
O=C(/C=C/c1ccc(Cl)c([N+](=O)[O-])c1)Nc1cccc(NC(=O)c2ccco2)c1,u,u,u,19%,u,-99*
C#CCN(C[C@@H]1[C@@H](OC(=O)NCc2ccco2)[C@@H](OC(=O)NCc2ccco2)Cn2c(=O)n(CCCCCC)c(=O)n21)S(=O)(=O)c1ccc(C)cc1,-6%,-3%,9.2µM*,u,15µM*,-77*
COc1ccc(OC)c(-c2noc(CSc3nnc(Cc4ccccc4)n3-c3cccc(C)c3)n2)c1,x,x,23µM*,-6%,18µM*,x
CCOC(CNC(=O)c1ccc2nc(N3CCC(C)CC3)sc2c1)OCC,2%,4%,u,0%,u,-10
CSc1nnc(Cn2c(=O)sc3ccccc32)n1-c1cccc(Cl)c1,-4%,-1%[9.24 µM],u,20%,u,-3
C=C(C)COc1ccc2c(=O)c(-c3ccc(Cl)cc3)coc2c1,x,x,x,-3%,x,x
Cc1nn2c(c1-c1ccccc1N1CCCC1)N(C(=O)c1cccc(N(C)C)c1)CCC2,x,x,x,61%[176 µM],x,x
O=C(NCc1cccc(Cl)c1)C1CCCN(c2nn3cc(-c4ccc(F)cc4)nc3s2)C1 (configuration not stated),x,x,23µM*,-19%,u,x
Cc1cc(C(=O)O)ccc1-c1ccc(/C=N/O)o1,x,x,x,-13%,x,x
COc1ccc(C2=NOC(Cn3nc(C(=O)NCc4ccc(C)cc4)cc3-c3ccccc3)C2)cc1 (configuration not stated),-2%,-10%,21µM*,-20%,u,-9
CC1CCN(S(=O)(=O)c2ccc3c(c2)N(CC(=O)NCCCN2CCCC(C)C2)C(=O)CS3)CC1 (configuration not stated),-14%,-15%,15µM*!,-7%,15µM*!,-21
COc1ccc(-c2nc3cc(C(C)C)ccc3o2)cc1NC(=O)c1ccc(C)c(Cl)c1,x,x,18µM*,-16%,21µM*,x
Cc1nnc(NN2CCOCC2)[nH]c1=O,6%,0%,3%,-12%,1%,5
COc1cccc(CN2C(=O)c3ccccc3S2(=O)=O)c1,-2%,-1%,-17%,29%,14%,21
Cc1ccc2nc(SCc3nnc(-c4cccs4)o3)[nH]c2c1,-11%,-4%,12µM*,13%,u,3
c1ccc(NCc2cccs2)cc1,x,x,x,-18%,x,x
CC(C)c1ccc(C(=O)N2CCCC(c3cc(C(=O)NCc4ccccc4)no3)C2)cc1 (configuration not stated),u,-29%,15µM*,6%,13µM*,-1
CCCCNc1c(-c2ccc(OC)c(SC3CCCCC3)c2)nc2ccc(Cl)cn12,-3%,10%,23µM*,u,21µM*,-27
